Screening data (PubChem)
A-T KAP1 phos – qHTS Assay for Identifying a Potential Treatment of Ataxia-Telangiectasia; F2112 A-T fibroblasts, KAP-1 phosphorylation AlphaLISA; neocarzinostatin DNA damage 30 min before lysis; Potency, µM (titrated, usually from 57.5 µM), inactives show top-dose activation, most hits filed as activators; hit rate 0.19% among 320,000; AID 485349, 2010; note: potency is the fitted concentration of half-maximal effect; % of control where 0% means no effect; nearly all actives have a fitted effect of over 45% in size
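ATM-like activity read as KAP-1 phosphorylation via AlphaLISA donor/acceptor antibody pairs after lysis and 6 hr at 25C. Cells were ATM-null patient fibroblasts (F2112, hTERT), dosed 60 min, then exposed to the DSB inducer NCS for 30 min.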
Apoferritin bind – qHTS Assay for Identification of Novel General Anesthetics. apoferritin/1-aminoanthracene competitive binding, fluorescence. Potency, µM (doses to about 77.5 µM), without a hit: top-dose activity change, negative = displacement, most hits filed as inhibitors. hit rate 0.074% among 350,000. AID 485281, 2010; note: potency is the fitted concentration of half-maximal effect; % is set by controls: 0 for no effect and ±100 for the full control effect; nearly all actives have a fitted effect of over 20% in size
Target sequence (P02791 2-175 limits assumed): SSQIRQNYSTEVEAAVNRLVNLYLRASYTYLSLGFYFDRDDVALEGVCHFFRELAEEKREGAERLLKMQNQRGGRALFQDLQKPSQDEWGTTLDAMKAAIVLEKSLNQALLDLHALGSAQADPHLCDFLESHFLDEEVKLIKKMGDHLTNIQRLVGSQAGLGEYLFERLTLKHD
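Read-out: endpoint 1-AMA fluorescence, excitation 380 nm and emission 535 nm, after compounds sit 10 min at room temperature with 10 uM horse-spleen apoferritin in 50% saturated 1-AMA/PBS. Values come from four-parameter Hill fits.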
LDHA inh – qHTS assay for inhibitors of human lactate dehydrogenase; purified LDHA, NADH/diaphorase-resazurin fluorescence; stronger effect = lower value; activity change, % (values are at about 110 or 230 µM); hit rate 0.15% among 480,000; AID 1347041, 2019; in the data active = activity change below about -30%; inconclusive = mostly about -25% to -30%;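 note: plate controls were DMSO wells for no effect and wells without enzyme for full effect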
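Remaining NADH was detected by diaphorase (0.133 mg/mL) converting 37 µM resazurin to fluorescent resorufin, read at 0 and 20 minutes. The preceding 5-minute room-temperature reaction used 2 nM LDHA, 0.2 mM sodium pyruvate and 0.06 mM NADH at pH 7.4.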
RGS4 inhibitor – Inhibitors of Regulator of G Protein Signaling (RGS) 4: qHTS; Potency, µM (titrated, usually from 114 µM), without a hit: at the highest dose activity change, negative = inhibition, actives largely listed as inhibitors; Transcreener GDP fluorescence polarization, RGS4-accelerated GTP hydrolysis; Regulator of G-protein signaling 4 (Homo sapiens), P49798; hit rate 0.039% among 390,000; note: potency is the fitted concentration of half-maximal effect; % is set by controls: 0 for no effect and ±100 for the full control effect; nearly all actives have a fitted effect of over 75% in size
Target sequence (P49798 whole entry, looked up): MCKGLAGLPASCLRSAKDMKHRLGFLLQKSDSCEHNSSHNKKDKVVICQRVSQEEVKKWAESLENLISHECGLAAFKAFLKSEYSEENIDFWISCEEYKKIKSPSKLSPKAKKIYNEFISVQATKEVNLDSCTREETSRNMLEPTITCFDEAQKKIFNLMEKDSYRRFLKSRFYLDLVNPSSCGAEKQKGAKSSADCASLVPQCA
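MLSMR compounds (23 nl, pin-transferred) preincubated 10 min at room temperature with a 500nM (2x) first reagent, then RGS4 at 900nM (2x) plus Transcreener GDP mix added; fluorescence polarization (620/688 nm) read before and after 90 min at 30 °C.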
The depositor's hits bear a star; ? = inconclusive; . = not tested or not shown; ! = not confirmed by another sample; [ ] = dose if it differs, or a comment. In the library only some 0.35% were active in any assay of this set; here they are far more common. Unless noted, calls come from the whole dose curve; as a rule, active = well fitted curve in the direction sought with a large enough effect; inconclusive = small, poorly fitted or top-dose-only effect, or another doubt; inactive = no such curve, though single readings can be large; an effect the other way counts as inactive or inconclusive.

SMILES	A-T KAP1 phos	Apoferritin bind	LDHA inh	RGS4 inhibitor
Cc1oc2cc(OC(=O)c3ccc4c(c3)OCO4)ccc2c(=O)c1-c1ccccc1	.	.	-30*	.
CCCCNc1c(-c2ccc(OC)c(SC3CCCCC3)c2)nc2cnccn12	22µM*	.	5	-10%
Cc1ccc(C(=O)NCC(=O)OCC(=O)NC(C)C2CC3CCC2C3)cc1 (stereo not drawn)	1%	.	-7	2%
CCCCc1nc2ccccc2c(NC(=O)CN2CCCC2)c1CCC	-3%	-8%	-35*	0%
Cc1ccc(Cl)cc1-n1ncc2c(=O)n(CC(=O)Nc3ccc(F)cc3Cl)cnc21	.	.	1	.
CCOCC(=O)OCC(=O)NC12CC3CC(CC(C3)C1)C2	2%	?	0	-6%
CCc1ccc(CNC(=O)Cn2nc(-c3ccc(C)cc3)ccc2=O)cc1	1%	10µM*	5	-19%
COc1ccc2sc(-c3ccc(SC)cc3)c(C#CC(C)(C)O)c2c1	?	.	3	-2%
COc1ccc(OC)c(C(=O)COC(=O)Cc2ccc(Cl)cc2)c1	.	.	1	.
CCOc1cccc2cc(-c3nc(-c4ccccc4F)no3)c(=O)oc12	.	.	-35*	.
O=C(CN1C(=O)N/C(=C\c2cccn2-c2cccc(C(=O)O)c2)C1=O)Nc1ccc(F)cc1	.	.	-5	.
CCN1CCN(Cc2ccc(NC(=O)c3ccc(C)c(NC(=O)c4csc(-c5ccncc5)n4)c3)cc2C(F)(F)F)CC1	40µM*	-14%	3	-40%
C[C@@H]1CN([C@@H](C)CO)C(=O)c2cc(Br)cnc2O[C@@H]1CN(C)C(=O)CN(C)C	.	.	1	.
Cn1c(CC(=O)Nc2cccc(C(F)(F)F)c2)nnc1SCC(=O)c1ccc(C#N)cc1	.	.	-32*	.
COc1ccc(C2Nc3ccccc3C(=O)N2Cc2ccco2)cc1COc1ccc([N+](=O)[O-])cc1 (stereo not drawn)	5%	?	-1	-25%
COc1ccc(/C=C2/CCOC2=O)cc1	13%	2%	-5	-5%
COc1ccc(-c2cc(C(F)(F)F)nc(N3CCN(C)CC3)n2)cc1OC	4%	-16%	5	24%
CC(NCC(=O)Nc1ccccc1C(=O)NC1CC1)c1ccc(S(N)(=O)=O)cc1 (stereo not drawn)	5%	.	-33*	-4%
CN(C)c1ccc(/C=N/Nc2ccccc2Cl)cc1	.	.	19	.
Cc1cc(N2CCN(C(C(=O)O)c3c[nH]c4ccc(Br)cc34)CC2)nc2ccccc12 (stereo not drawn)	.	.	1	.
CC(C)(C)c1cc(Cl)ccc1OCCOCCN1CCCC1	6%	-5%	-7	-5%
O=Cc1c(-c2ccccc2)c(C=O)n2ccccc12	.	.	-24	.
Cc1cccc(NC(=O)c2ccc(NCC3CCCO3)c([N+](=O)[O-])c2)n1 (stereo not drawn)	1%	28µM*	-14	7%
CCC(=O)c1ccccc1OCCN1CCN(Cc2ccccc2)CC1	10%	-9%	-34*	22%
Cc1ccc(NC(=O)CSc2nnc(C)c(=O)n2N)cc1	2%	-7%	-6	12%
SMILES	A-T KAP1 phos	Apoferritin bind	LDHA inh	RGS4 inhibitor
Fc1ccc(NC(=S)Nc2nccs2)cc1	-1%	-15%	-2	?
CC(Cc1ccco1)NC(=O)c1ccc(Cl)c(S(C)(=O)=O)c1 (stereo not drawn)	.	.	-37*	.
CCCCCCCCCNc1c2c(nc3ccccc13)CC(C)(C)CC2=O	.	.	4	.
CC(O)CNc1nc(-c2ccco2)c2c(c1C#N)CCCC2 (stereo not drawn)	.	.	6	.
CN(C)S(=O)(=O)c1cccc(-n2sc3ccccc3c2=O)c1	0%	-14%	-43*	-124%
Cc1cccc(/C=C(\c2nc3ccccc3[nH]2)S(=O)(=O)c2ccccc2)c1	35µM*	-9%	-6	-29%
Cc1ccc(NC(=O)CN2C(=O)N/C(=C\c3cccn3-c3ccc(C(=O)NC#N)cc3)C2=O)cc1	.	.	-37*	.
NC(=O)CCS(=O)(=O)CCN1CCCC1c1cccc(F)c1 (stereo not drawn)	.	.	-3	.
O=C(Nc1nccs1)C12CC3CC(CC(C3)C1)C2	.	.	2	.
CCSC(=O)NC12CC3CC(CC(C3)C1)C2	.	8.9µM*	-6	14%
COc1ccc(OC)c(C(=O)NCC2(c3ccc(F)cc3)CCOCC2)c1	.	.	6	.
Cc1nnc(SCC(=O)Nc2ccc(S(N)(=O)=O)cc2)n(N)c1=O	-10%	.	-39*	9%
Cc1ccc(-c2cc(Nc3cccc(C(=O)N(C)Cc4ccccc4)c3)ncn2)cc1	.	.	7	.
Cc1ccc(C(=O)NNC(=O)c2ccc(S(=O)(=O)N3CCCCC3)cc2)cc1	-4%	.	-32*	18%
Cc1ccc(-c2csc(Nc3ccc(O)c(C(=O)O)c3)n2)cc1	.	.	-1	.
NNc1nc2c(-c3cccc(C(F)(F)F)c3)nnn2c2ccccc12	25µM*	-17%	-4	-40%
Cc1ccc(NC(=O)Cc2nc(-c3c[nH]c(C(=O)N4CCCC4)c3)cs2)cc1	.	.	2	.
CCCCNc1c(-c2ccc(OC)c(SC3CCCCC3)c2)nc2cc(C)ccn12	32µM*	.	0	7%
O=C1CN(CC(=O)N2CCOCC2)c2ccccc2O1	28µM*	-24%	.	.
CC(NC(=O)COC(=O)Cc1ccsc1)C1CC2CCC1C2 (stereo not drawn)	-3%	16µM*	-2	19%
CCNc1cc(C)nc(Nc2ccc(NC(=O)c3cccc(Cl)c3)cc2)n1	.	.	14	.
CCn1nc(C)c(/C=N/NC(=O)Cn2nnnc2N)c1C	-11%	-3%	-4	-10%
CN(Cc1ccccc1)Cc1nc2c(c(=O)n(C)c(=O)n2C)n1CCc1ccccc1	.	.	-31*!	12%
O=c1c2ccccc2sn1-c1ccccc1F	.	.	-52*	.
O=c1c(C(c2ccc(Cl)cc2)c2c(O)nc3n(c2=O)CCCS3)c(O)nc2n1CCCS2	32µM*	5%	0	3%
SMILES	A-T KAP1 phos	Apoferritin bind	LDHA inh	RGS4 inhibitor
Cc1ccc(C(=O)Nc2nc3cc(NS(=O)(=O)Cc4ccccc4)ccc3s2)cc1	.	.	-2	.
CN(C)c1ccc(-c2c3ccccc3nc3ccccc23)cc1	.	.	9	.
CCC(=O)c1ccccc1OCCCn1cncn1	-2%	-5%	-4	18%
COc1ccc(C(=O)NCC(=O)OCC(=O)c2ccc3c(c2)OCCO3)cc1	0%	13µM*	-2	18%
Cc1cc(C)c(S(=O)(=O)c2ccccc2)c(OC(=O)c2c(F)cccc2F)n1	1%	-12%	-50*	?
COc1ccccc1-c1csc(N2N=C(C)CC2c2cc(OC)c(OC)c(OC)c2)n1 (stereo not drawn)	.	.	1	.
Cc1ccc(OC(F)F)c(NC(=O)Nc2cccc(C(F)(F)F)c2)c1	28µM*	-19%	0	15%
O=C(COC(=O)CCSc1ccccc1Cl)Nc1ncc(Cl)cc1Cl	.	.	-17	.
O=c1c2ccccc2sn1-c1ccccc1	-3%	?	?	?
NS(=O)(=O)c1cc(Br)c2c(c1)S(=O)(=O)NCN2	.	.	-37*	.
